# Compound activity from PubChem BioAssay.
# TDP1 inh – blocks human tyrosyl-DNA phosphodiesterase 1 | recombinant TDP1, AlphaScreen DNA substrate cleavage | Potency, µM (top dose mostly 130 µM), for inactives: top-dose activity change, negative = inhibition, most hits filed as inhibitors | 350,000 tested, 0.28% active; note: nearly all actives have a fitted effect of over 40% in size
#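 Signal: AlphaScreen proximity between streptavidin donor and anti-FITC acceptor beads on intact substrate. Reaction: Tdp1 1 nM, substrate 15 nM final, 5 min RT after 15 min compound preincubation.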
# TDP1 cell noCPT – qHTS for Inhibitors of human tyrosyl-DNA phosphodiesterase 1 (TDP1): qHTS in cells in absence of CPT; Potency, µM (top dose mostly 46.2 µM), for inactives: top-dose activity change, negative = growth inhibition, most hits filed as inhibitors; DT40 Tdp1-/- hTDP1 cells, no CPT, ATP luminescence, 48 h; 420,000 tested, 15% active; note: nearly all actives have a fitted effect of over 55% in size
#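 Luminescent ATP content (CellTiter-Glo) served as the growth readout. Knockout chicken DT40 cells expressing human TDP1 were exposed to compounds without camptothecin for a minimum 48 hr at 37 °C.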
# DT40 TDP1 CPT – DT40-hTDP1 cell growth loss with CPT. chicken DT40 Tdp1-/-;hTDP1 cells + 20 nM CPT, ATP luminescence, 48 h. Potency, µM (top dose mostly 46.2 µM), inactives show top-dose activity change, negative = growth inhibition, usual class: inhibitors. 420,000 tested, 12% active. AID 686979; note: nearly all actives have a fitted effect of over 55% in size
#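 Chicken DT40 Tdp1-/- cells stably complemented with human TDP1 were seeded at 400 cells/well in medium containing 20 nM camptothecin, exposed to pin-transferred compounds, and grown at 37 °C for at least 48 hr. Viability was read as ATP luminescence.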
# RORgamma inh – ROR gamma (mouse) transcription inhibition; P51450; Drosophila S2 Gal4-RORgamma UAS-luciferase reporter, 20 h; Potency, µM (doses to about 53.6 µM), for inactives: at the top dose activity change, negative = inhibition, most hits filed as inhibitors; 310,000 tested, 5.4% active; AID 2551; note: nearly all actives have a fitted effect of over 60% in size
# Target sequence (P51450 whole entry, looked up, the tested form may be a part): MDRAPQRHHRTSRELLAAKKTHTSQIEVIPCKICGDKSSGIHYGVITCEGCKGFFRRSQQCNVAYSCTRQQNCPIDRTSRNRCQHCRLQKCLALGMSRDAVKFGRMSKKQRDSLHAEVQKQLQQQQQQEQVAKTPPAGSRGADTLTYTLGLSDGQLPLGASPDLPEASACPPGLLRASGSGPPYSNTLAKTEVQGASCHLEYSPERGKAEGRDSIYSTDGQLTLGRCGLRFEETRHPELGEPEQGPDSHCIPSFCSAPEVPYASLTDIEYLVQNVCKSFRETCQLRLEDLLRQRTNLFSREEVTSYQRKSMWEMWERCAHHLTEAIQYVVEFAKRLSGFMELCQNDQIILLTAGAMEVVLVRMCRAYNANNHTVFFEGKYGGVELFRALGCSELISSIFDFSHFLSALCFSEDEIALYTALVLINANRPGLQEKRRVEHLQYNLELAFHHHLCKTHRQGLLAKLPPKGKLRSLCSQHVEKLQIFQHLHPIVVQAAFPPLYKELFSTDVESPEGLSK
#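 Read-out: Photinus luciferase luminescence; inhibitors lower reporter signal. Insect Schneider cells with Gal4-ROR gamma fusion under metallothionein promoter, UAS reporter; 700 uM final copper sulfate induction, 20 hr, ambient temperature.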
# VP16 counter – Gal4-VP16 reporter inhibition counter-screen; Drosophila S2 Gal4-VP16 UAS-luciferase, luminescence, 20 h; Potency, µM (top dose mostly 53.6 µM), for the others: at the top dose activity, negative = inhibition, hits mostly inhibitors; 310,000 tested, 3.5% active;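 note: Gal4-VP16 expression switched on by copper sulfate through the metallothionein promoter; nearly all actives have a fitted effect of over 50% in size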
# * = called active by the depositor; ? = inconclusive; nt = no result shown; ! = not confirmed by another sample; [ ] = another dose, or the depositor's remark. Compounds with a hit are over-represented: about 19% of the library has one in this group of screens. Calls come from the whole dose curve; as a rule, active = well fitted curve in the direction sought with a large enough effect; inconclusive = small, poorly fitted or top-dose-only effect, or another doubt; inactive = no such curve, though single readings can be large; an effect the other way counts as inactive or inconclusive. % is set by controls: 0 for no effect and ±100 for the full control effect; potency is the fitted concentration of half-maximal effect.
SMILES,TDP1 inh,TDP1 cell noCPT,DT40 TDP1 CPT,RORgamma inh,VP16 counter
CC(=O)Nc1ccc(C(=O)OCc2ccc(F)cc2)cc1,3.6%,?,?,6.5%,1.2%
COc1ccccc1NC(=O)c1c(NC(=O)c2ccco2)sc2c1CCC2,4.2%,?,?,6.2%,5.3%
CCCOc1ccc(-c2nc(=S)[nH][nH]2)cc1,-4.0%,-5.7%,-18.7%,0.0%,-26.1%
C[C@@]12CCC=C[C@H]1[C@H](c1ccc(/C=C/c3ccccc3)cc1F)N(Cc1ccccc1)C2=O,-1.2%,20.6µM*,14.6µM*,-2.5%,0.7%
CCc1ccc(NC(=S)N2CCC(NC(=O)c3ccccc3OC)CC2)cc1,5.4%,?,-4.2%,10µM*,-7.8%
CCCCc1cc(=O)oc2cc(C)cc(O)c12,-3.9%,?,?,?,?
COC(=O)[C@@]1(Cc2ccccc2)[C@H]2c3cc(C(=O)N(C)C)n(CCN4CNCC4=O)c3C[C@H]2CN1C(=O)c1ccccc1,9.3%,nt,nt,11.1%,-7.5%
O=C(c1ccco1)N1N=C(c2ccc3nccnc3c2)CC1c1ccccc1 (configuration not stated),5.1%,18.4µM*,?,35.6%,23.9%
O=C(O)c1ccc(-n2cccc2/C=C2/NC(=O)N(c3cccc(Cl)c3)C2=O)cc1,1.58µM*,-25.0%,-20.3%,-0.7%,-11.1%
COc1cccc(Cn2cnc3c(N)c(C)c(C)cc32)c1,5.9%,-37.6%,-9.3%,?,-6.1%
Cc1ccc(C(=O)c2ccc([N+](=O)[O-])cc2)cc1,6.6%,-9.5%,-10.2%,-25.2%,-8.3%
CSc1sc(C(=O)NC(=O)NCc2ccncc2)c(C)c1-c1ccon1,-8.6%,16.4µM*,?,4.4%,1.7%
C=CCn1c(C(CC(C)C)CC(C)O)n[nH]c1=S (configuration not stated),5.5%,-2.2%,0.4%,?,3.8%
COCCn1c(=O)c(C)nc2cnc(Nc3ccccc3)nc21,nt,-0.1%,5.8%,-0.7%,-6.7%
COc1ccc2c(c1)CCc1cn[nH]c1-2,nt,23.1µM*,?,-21.6%,9.5%
COc1ccc(C)cc1S(=O)(=O)Nc1ccccc1,-2.0%,0.4%,-22.8%,-36.3%,0.9%
COc1ccc(/C=C/C(=O)c2ccc(O)cc2)cc1COc1ccc(F)cc1,7.3%,?,?,-22.4%,-10.9%
Cc1ccc(C(=O)NCC(=O)OCc2nnc(-c3ccc([N+](=O)[O-])cc3)o2)cc1,nt,-22.2%,-25.7%,nt,nt
Cc1nn(C)cc1CN(C)Cc1ccc(OCC(O)CN2CCCCC2)cc1 (configuration not stated),-2.4%,12.9%,-20.0%,1.6%,4.4%
Nc1c(-c2ccccc2)cnn1-c1cccc(C(F)(F)F)c1,0.0%,?,-26.4%,-16.7%,?
C/C(=N\N=C(N)N)c1cccc([N+](=O)[O-])c1,7.9%,13µM*,?,2.4%,-3.7%
CN1CCN(C(c2ccc(F)cc2)c2nnnn2Cc2cccs2)CC1 (configuration not stated),-2.1%,-23.4%,-9.8%,0.5%,-7.2%
O=[N+]([O-])c1nn(-c2ccc3c(c2)OCCO3)n(O)c1=NC1CCCCC1,11.7%,?,20.6µM*,27.0%,?
CCOc1ccc2oc(=O)cc(CN3CCN(Cc4ccc(F)cc4)CC3)c2c1,-4.7%,23.1µM*,16.4µM*,nt,nt
Fc1c(F)c(C(F)(F)F)c(F)c(F)c1N/N=C\c1cccs1,-1.0%,18.4µM*,16.4µM*,28.6%,-9.1%
SMILES,TDP1 inh,TDP1 cell noCPT,DT40 TDP1 CPT,RORgamma inh,VP16 counter
CCOc1ncccc1C(=O)OCC(=O)Nc1cc(S(=O)(=O)N2CCOCC2)ccc1Cl,5.5%,-12.7%,-24.3%,?,-6.9%
C/C(=N\OC(=O)Nc1ccccc1)c1cnn(-c2cc(C(F)(F)F)cc(C)n2)c1C,0.0%,-23.6%,-22.1%,12.7%,-7.4%
CCN(c1ccc(OC)cc1)S(=O)(=O)c1nnc(NC(=O)c2ccccc2Cl)s1,6.0%,16.4µM*!,?,20.1%,-6.7%
O=S(=O)(c1ccc(Nc2ccc3c(c2)OCO3)nc1)N1CCOCC1,2.0%,-6.3%,19.1%,29.0%,0.6%
COc1ccc(NC(=O)C2Cc3c(-c4cccc(C(C)=O)c4)ccnc3O2)cn1 (configuration not stated),nt,2.91µM*,2.59µM*,nt,nt
O=C(CCNc1ccc(Cl)cc1)c1cccs1,0.6%,14.6µM*,25.9µM*,28.2%,-11.1%
CCc1ccc2c(c1)/C(=N/OC)C(=O)N2,4.5%,20.6µM*,?,0.6%,-9.2%
Cn1c(=O)c2c(nc(Oc3cccc(Br)c3)n2C)n(C)c1=O,6.2%,-7.7%,-17.5%,?,-7.8%
Cc1cccc(OCC(=O)Nc2ccc(N3CCN(C(=O)c4ccccc4)CC3)cc2)c1,-2.4%,14.6µM*,?,27.3%,-15.5%
CCOC(=O)c1c(NC(=O)c2ccccc2N(C)S(=O)(=O)c2ccccc2)sc2c1CCCC2,-3.0%,20.6µM*,?,9.1%,-13.4%
CC(=O)c1cc2c(cc1NS(=O)(=O)c1ccccc1C)OCO2,5.9%,nt,nt,-10.6%,2.3%
O=C1CCN(CCc2ccccc2)CCN1[C@H](CSc1ccc(Br)cc1)c1ccccc1,1.2%,18.4µM*,?,37.0%,12.4%
COc1ccc(C2C3C=CCCC3(C)C(=O)N2Cc2ccccc2)cc1Cl (configuration not stated),7.4%,nt,nt,31.1%,-16.5%
CC(=O)N[C@H]1[C@H](Oc2ccc3c(c2)CCC2C3CC[C@]3(C)C(=O)CCC23)O[C@H](CO)[C@@H](O)[C@@H]1O (some centres not stated),nt,-25.9%,-0.8%,-10.5%,-11.4%
c1ccc(NC2=NCCN2CCC2CCCCC2)cc1,nt,?,23.1µM*,-0.4%,0.8%
C=CCC1C=C(Cc2ccccc2)CC(CC=C)N1 (configuration not stated),7.0%,23.1µM*,18.4µM*,1.1%,7.5%
Cc1c(C(=O)N2CCCCC2)sc(NC(=O)C23CC4CC(CC(C4)C2)C3)c1C#N,nt,18.4µM*,?,nt,nt
CC(C)Nc1nc(N)c(C(=O)C23CC4CC(CC(C4)C2)C3)s1,1.9%,?,20.6µM*,-13.1%,-2.0%
COc1ccc2c(C)c(CCC(=O)NCCc3ccc(OC)c(OC)c3)c(=O)oc2c1,2.5%,?,13µM*,nt,nt
COc1cc(C(=O)Nc2nc(C)c(Cc3ccc4c(c3)OCO4)s2)cc(OC)c1OC,-4.5%,2.06µM*,1.3µM*,7.94µM*,?
COCOc1cccc(CN2CCC2(C)C(=O)Nc2ccc(C)c(O)c2)c1 (configuration not stated),nt,18.4µM*,25.9µM*,nt,nt
